Experimental data published in PubChem BioAssay (Tox21).
Records with an inconclusive call do not appear. Where a call stands in place of a potency, no number is given. Calls of active or inactive are those of the source. Calls follow the shape of the full dose curve.

molecular target: 5-hydroxytryptamine receptor 2A (Homo sapiens) (UniProt P28223); test: 5-hydroxytryptamine receptor 2A (HTR2A) small molecule agonists, cell-based qHTS assay (AID 1963587); settings: HTR2A-CHO cells, calcium flux fluorescence, agonist mode; series mostly up to 76.8 µM; also: nearly all actives have a fitted effect of over 30% in size
From the text: National Center for Advancing Translational Sciences [NCATS]
Division of Preclinical Innovation [DPI]
U.S. Environmental Protection Agency [EPA]
National Institutes of Environmental Health Sciences [NIEHS]
National Toxicology Program [NTP]
U.S. Food and Drug Administration [FDA]
The HTR2A receptor is a subtype of the 5-HT2 receptor that belongs to the serotonin receptor family and is a G protein-coupled receptor (GPCR). The HTR2A-CHO cell line stably expressing human 5-hydroxytryptamine receptor 2A (HTR2A) can be used for screening agonists of interactions between 5-HT2 and its ligands. The HTR2A-CHO calcium flux assay is a homogeneous fluorescence-based assay for detecting the intracellular calcium level using FDSS kinetic plate reader system.
HTR2A-CHO cells were dispensed at 2000 cells/3uL/well in 1536-well black-clear bottom plates using a Multidrop Dispenser. After the assay plates were incubated at a 37 C/5% CO2 incubator for 18 h, 3 uL of Dye Loading Buffer was transferred to the assay plate by a Flying Reagent Dispenser. The assay plates were incubated at 37 C for 1h. For agonist mode, 23 nL of compounds dissolved in DMSO, positive controls or DMSO only was transferred to the assay plate by a pin tool. The fluorescence intensity in the plates was measured using FDSS 7000EX kinetic plate reader for 2 min at 1 sec intervals.

Chain of 5-hydroxytryptamine receptor 2A (Homo sapiens) (P28223 whole entry, looked up): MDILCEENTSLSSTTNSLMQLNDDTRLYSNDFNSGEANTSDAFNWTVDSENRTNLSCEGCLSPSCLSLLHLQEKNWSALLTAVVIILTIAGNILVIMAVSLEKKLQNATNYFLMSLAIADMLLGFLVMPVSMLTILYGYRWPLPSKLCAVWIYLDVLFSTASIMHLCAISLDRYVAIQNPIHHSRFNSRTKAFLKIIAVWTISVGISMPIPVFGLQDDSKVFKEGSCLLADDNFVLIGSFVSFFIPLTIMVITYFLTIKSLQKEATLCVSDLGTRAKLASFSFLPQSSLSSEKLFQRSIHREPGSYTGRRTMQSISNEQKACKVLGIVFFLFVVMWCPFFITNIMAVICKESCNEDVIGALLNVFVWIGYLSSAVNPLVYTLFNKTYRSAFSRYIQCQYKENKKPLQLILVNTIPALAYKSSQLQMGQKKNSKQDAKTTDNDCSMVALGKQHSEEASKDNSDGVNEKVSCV

Compound	Potency
COc1ccc(CCC(C)=O)cc1	inactive
C#CCN(C)Cc1ccccc1	inactive
CC(O)COc1ccccc1 (stereo not given)	inactive
ClC/C=C/CCl	inactive
C=Cc1ccc(C)cc1	inactive
CN(C)CCOCCN(C)C	inactive
CC(=O)Oc1ccc(C)cc1	inactive
Nc1cccc(N)c1	inactive
O=C(O)c1[nH]n(-c2ccc(S(=O)(=O)O)cc2)c(=O)c1N=Nc1ccc(S(=O)(=O)O)cc1	inactive
COCC(C)O (stereo not given)	inactive
Cc1ccc([N+](=O)[O-])cc1S(=O)(=O)O	inactive
NC(=NCCCCCCN=C(N)/N=C(\N)Nc1ccc(Cl)cc1)/N=C(\N)Nc1ccc(Cl)cc1	inactive
CC(C)c1cccc(C(C)C)c1	inactive
CC(C)OC(=O)COc1ccc(Cl)cc1Cl	inactive
Cc1cc(Cc2cc(C)cc(C(C)(C)C)c2O)c(O)c(C(C)(C)C)c1	inactive
Cc1cccc2ccccc12	inactive
CCCCCCCCCC(=O)O	inactive
CC(=O)c1ccccn1	inactive
CCOCCO	inactive
COc1ccc([N+](=O)[O-])cc1N	inactive

Compound	Potency
C=C(C)CC(C)(C)C	inactive
CC(=O)Nc1ccc(C(=O)CCl)cc1	inactive
C=C1C2CCC(C2)C1(C)C (stereo not given)	inactive
CN(C)Cc1cc(CN(C)C)c(O)c(CN(C)C)c1	inactive
O=S(=O)(O)c1ccc(O)cc1	inactive
CC(=O)CC/C=C(\C)CCC=C(C)C	inactive
COC(=O)/C=C\C(=O)OC	inactive
CCCCN(CCCC)CCCC	inactive
ClC1=C(Cl)C(Cl)(Cl)C(Cl)=C1Cl	inactive
CC(C)CCCCCCCOC(=O)CCCCC(=O)OCCCCCCCC(C)C	inactive
COc1ccccc1O	inactive
CCCCCCCCCCO	inactive
O=Cc1ccc(CO)o1	inactive
CCCCOCCOCCO	inactive
Cc1c(N(C)C)c(=O)n(-c2ccccc2)n1C	inactive
Nc1ccn([C@H]2CC[C@@H](CO)O2)c(=O)n1	inactive
C=C(C)C(=O)O[C@H]1C[C@@H]2CC[C@@]1(C)C2(C)C	inactive
[O-]/[N+](=N\O)c1ccccc1	inactive
O=C1OC(c2ccc(O)cc2)(c2ccc(O)cc2)c2ccccc21	inactive
CCCOC(=O)c1ccccc1	inactive
